# Assay results: PubChem BioAssay (EPA / NIEHS)
# Activity calls are given as the source filed them. How the source made its calls: active means hit-call score of the fitted dose curve at least 0.9, where 1 is the maximum; inactive means score below 0.9.
# Read-out: Transforming Growth Factor (TGFB1), TGFB1 (gene 7040)
# Experiment: LTEA_HepaRG_TGFB1: Life Technologies and Expression Analysis (LTEA) Assay for Transforming Growth Factor (TGFB1) Transporter using HepaRG (AID 2283533)
# Details: mRNA level, 48 h; actives raise or lower the signal
# Protocol: LTEA_HepaRG is a cell based, multiplexed-readout assay that uses HepaRG, a human liver cell line, with measurements taken at 48 hours after chemical dosing on a 96-well plate.LTEA_HepaRG_TGFB1 is one of 102 assay component(s) measured in the LTEA HepaRG cell culture assay. It is a marker of Cell proliferation, survival, death.Data from the assay component LTEA_HepaRG_TGFB1 was analyzed into 1 endpoint. This assay endpoint, LTEA_HepaRG_TGFB1, was analyzed with bidirectional fitting relative to DMSO as the negative control and baseline of activity. Using a type of inducible reporter, measures of mRNA induction for gain or loss-of-signal activity can be used to understand regulation of transcription factor activity. To generalize the intended target to other relatable targets, this assay endpoint is annotated to the growth factor intended target family, where the subfamily is transforming growth factor beta.
# A total of 1060 chemcials from the ToxCast library were tested in eight-point concentration-response experiments. Cell culture and cytotoxicity assays were conducted at Thermo Fisher Scientific's Custom Services facility (Madison, WI). A single lot of human HepaRG cells (Thermo Fisher Scientific, Frederick, MD) was used for the cell culture experiments. 96-well format collagen type I coated plates of human HepaRG cells were prepared using established methods. Briefly, cryopreserved HepaRG cells were thawed, plated at a density of approximately 100,000 cells/well in HepaRG Thaw, Plate, and General Purpose media (HPRG770, Thermo Fisher Scientific), and incubated for 48 hours. 0.5% DMSO was selected as vehicle control to balance the requisite need of DMSO in HepaRG cultures to maintain differentiation (for example, baseline metabolism, proportions of hepatocytes vs. cholangiocytes), while enabling further hepatic receptor pathway activation (for example, PXR and CAR) in response to chemical exposure. 48 hours after plating, the culture medium was replaced with HepaRG Serum-Free Incudtion Media. Cells were exposed to each test chemical in duplicate and maintained in CO2 incubators for another 48 hours. Chemical plates were thawed to room temperature and 200x concentrations of treatment groups were prepared. 8-point conentration-reponse curves were made with the highest exposure at 100 uM, followed by half-log dilutions, all in 0.5% DMSO. Each test plate contained variouse controls, induction positive controls (1mM phenobarbital), cytotoxicity positive controls ([…] aflatoxin B1), vehicle controls (0.5% DMSO), and total lysis controls (0.5% DMSO). Cell morphology images were taken using an Essen IncuCyte FLR automated microscope, with six 96-well plates imaged in about 24 minutes. Images were captured and exported and JPEG files. Spent culture media was transfered to black-well plates for the LDH assay, and remaining media was sorted at -80 C for later use. Cells were treated with RLT buffer and frozen until shipped for gene expression analysis. Total RNA was isolated from the cell suspension in 75 uL of Buffer RLT (Qiagen, Germantown, MD 20874) by Quintiles/Expression Analysis (Durham, NC) using a custom isolation procedure. Total RNA from each plate well was transferred to a preamplification plate. Fluidigm's 96.96 Dynamic ArrayTM (Fluidigm, Amsterdam, the Netherlands) technology was used for gene expression analyses by quantitative reverse transcription polymerase chain reaction (qRT-PCR, performed by Quintiles/Expression Analysis, Durham, NC)89. Standard TaqManTM Assays (Applied Biosystems/ThermoFisher Scientific, Foster City, CA) were used to assess the expression of 93 genes selected based on their selectivity and sensitivity to important hepatic receptors known to be modulated by environmental chemicals; importance in human hepatocyte functionality; and hepatotoxicity. […]
Compound,outcome,AC50
CCCCCCCCCCCC(=O)OC,inactive,
CC(CO)OC(C)CO (stereo not given) (tested in a mixture with another compound),inactive,
c1cc(-c2ccncc2)ccn1,inactive,
COc1ccc2c(c1)c(CC(=O)O)c(C)n2C(=O)c1ccc(Cl)cc1,inactive,
CCCCC(CC)COC(=O)CC(C(=O)OCC(CC)CCCC)S(=O)(=O)O (stereo not given),,77.6 µM (active)
CN[C@H]1CC[C@@H](c2ccc(Cl)c(Cl)c2)c2ccc(S(N)(=O)=O)cc21,inactive,
CCc1c(C(=O)NN2CCCCC2)nn(-c2ccc(Cl)cc2Cl)c1-c1ccc(Br)cc1,,13.2 µM (active)
Cc1cc(NC(=O)C(=O)O)cc(C)c1Oc1ccc(O)c2c1CCC2,inactive,
CCCCCCCCCCCCCO,inactive,
COc1ccc(S(=O)(=O)N2C(=O)[C@@](c3ccccc3OC)(N3C[C@H](O)C[C@H]3C(=O)N(C)C)c3cc(Cl)ccc32)c(OC)c1,,19.1 µM (active)
CCCCCCCCCCO,inactive,
Oc1ccc2ccccc2c1N=Nc1ccccc1,inactive,
CCCCCCCC=O,inactive,
CCCCCCCCCCCCCCCC,inactive,
COCCOCCOC,inactive,
Cc1nc(C)nc(N2C[C@@H](C)N(c3ccnc([C@@H](C)O)n3)[C@@H](C)C2)n1,inactive,
Nc1nc(N)c2nc(CNc3ccc(C(=O)N[C@@H](CCC(=O)O)C(=O)O)cc3)cnc2n1,inactive,
CC(=O)OCCOCCOCCOC(C)=O,inactive,
O=c1[nH]cc(F)c(=O)[nH]1,inactive,
NCCO,inactive,

Compound,outcome,AC50
CC=Cc1ccc(O)c(OC)c1,inactive,
NS(=O)(=O)c1cc2c(cc1Cl)NCNS2(=O)=O,inactive,
CN1CCN(Cc2cc(-c3ccc4[nH]c(=O)oc4c3)co2)[C@@H](c2ccc(F)cc2)C1,,62 µM (active)
Nc1ccc2c(c1)C(=O)c1ccccc1C2=O,inactive,
CC(C)(C)c1cc(O)c(C(C)(C)C)cc1O,inactive,
CCCCCC(=O)O,inactive,
CCOc1ccc2c(c1)C(C)=CC(C)(C)N2,inactive,
CCCCOC(=O)CCCCCCCCC(=O)OCCCC,inactive,
O=C(O)Cc1ccccc1Nc1c(Cl)cccc1Cl,inactive,
CCCCN(CCCC)CCCC,inactive,
CC(=O)Oc1ccccc1C(=O)O,inactive,
Cc1ccc(Cl)cc1,inactive,
Cc1c(C(=O)O)c(O)cc2c1C(=O)c1c(O)c([C@@H]3O[C@H](CO)[C@@H](O)[C@H](O)[C@H]3O)c(O)c(O)c1C2=O,inactive,
COc1cc(S(=O)(=O)O)c(C)cc1N=Nc1c(O)ccc2cc(S(=O)(=O)O)ccc12,inactive,
Cc1cccc(C)c1O,inactive,
CNC(=O)[C@H]1O[C@@H](n2cnc3c(NCc4cc(Cl)ccc4OCc4cc(C)no4)ncnc32)[C@H](O)[C@@H]1N,inactive,
C[C@]12C=CC(=O)C=C1CC[C@@H]1[C@@H]2C(=O)C[C@@]2(C)[C@H]1CC[C@]2(O)C(=O)CO,inactive,
CCCc1cc(=O)[nH]c(=S)[nH]1,inactive,
O=[N+]([O-])C(CO)(CO)CO,inactive,
Cc1ccc(C)c(C)c1,inactive,
